# Data from PubChem BioAssay AID651593 (National Center for Advancing Translational Sciences (NCATS), 2012).
# Values joined by “and” are separate entries in the source; they are usually repeats but may differ in a detail not shown here. Equal values may be shown once. The whole screen tested about 1,100 compounds, of which about 860 (78%) were called active. Roughly 19% stayed inconclusive and do not appear here. The call rests on the fitted dose curve; in most records, active means well fitted activation curve with a large enough effect; inconclusive means small, poorly fitted or top-dose-only effect; inactive means flat fitted curve, though single readings scatter. So high a share suggests a set chosen from earlier hits. The list shows a part of the results.
# Experiment: qHTS of Nrf2 Activators: Hit Validation in Primary Assay; further: nearly all actives have a fitted effect of over 70% in size
# Settings: Nrf2/ARE reporter cell assay; Potency: activation; series mostly up to 46.1 µM
# Procedure, shortened: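 Luminescence from Steady-Glo lysis reagent, read after 30 min, reported ARE-luciferase activity in AREc32_fluc stable cells. Compounds were tested at several concentrations, incubated 24 h at 37 °C with 5% CO2 following overnight seeding.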
# Potency means the concentration at half of the fitted maximal effect.
row,SMILES,Potency
1,c1ccc(-c2cc3c(-n4cccc4)ncnc3o2)cc1,2.06 µM (active)
2,CCOc1cc(C=O)cc(N=Nc2cccc([N+](=O)[O-])c2)c1O,16.4 µM (active)
3,O=C1CC(c2ccco2)CC(O)=C1C=Nc1cc(Cl)ccc1O (stereo not given),4.61 µM (active)
4,O=C1CSC(=S)N1Cc1cccnc1,10.3 µM (active)
5,COC(=O)CSc1nc2ccccn2c(=O)c1C=O,20.6 µM (active)
6,O=C(Nc1ccccc1C(=O)N/N=C/c1ccco1)c1ccc(F)cc1,2.31 µM (active)
7,CC(=O)Nc1ccc2nc(NC(=O)c3ccco3)sc2c1,4.11 µM (active)
8,Fc1ccc(-c2nc3c4ccccc4ccn3c2Cc2ccccc2C(F)(F)F)cc1,7.31 µM (active)
9,O=C(CSc1nccc(-c2cccs2)n1)Nc1cccc(Cl)c1,2.06 µM (active)
10,S=c1[nH]nc(-c2ccco2)n1/N=C/C(Cl)=C/c1ccccc1,23.1 µM (active)
11,COc1ccc([N+](=O)[O-])cc1NC(=O)c1ccco1,5.17 µM (active)
12,Cc1cc(NC(=O)c2ccccc2)nc2c1c(=O)oc1ccccc12,1.46 µM (active)
13,O=C1/C(=C/c2ccccc2O)SC(=S)N1Cc1cccnc1,4.61 µM (active)
14,Cn1c(N)c(C(=O)COC(=O)c2nc(Cl)ccc2Cl)c(=O)n(C)c1=O,1.46 µM (active)
15,C=CCn1c(SCC(C)=O)nc2scc(-c3ccco3)c2c1=O,0.731 µM (active)
16,O=C(NCCc1ccccn1)c1c(-c2ccsc2)sc2ccccc12,2.31 µM (active)
17,CC(=O)c1sc(Nc2ccccc2)nc1C,18.4 µM (active)
18,O=c1oc2ccccc2cc1-c1nc(-c2cccs2)cs1,3.66 µM (active)
19,COC(=O)c1sccc1NC(=O)c1csc(C)c1,4.61 µM (active)
20,O=C(Oc1cccc(-c2cnc3ccccc3n2)c1)c1ccco1,3.26 µM (active)
21,O=C1N/C(=C\c2ccsc2)C(=O)N1Cc1ccc(F)cc1,1.64 µM (active)
22,CCOc1cc2ccccc2cc1C(=O)Nc1ccccn1,3.66 µM (active)
23,O=C(Nc1ccccn1)c1csc2c1CCCC2,5.8 µM (active)
24,O=[N+]([O-])c1cncc([N+](=O)[O-])c1Nc1cccc(O)c1,14.6 µM (active)
25,Brc1ccc(-c2nnc(-c3cccnc3)c3conc23)cc1,0.517 µM (active)

row,SMILES,Potency
1,Oc1ccccc1-n1nc2ccc3nonc3c2n1,11.6 µM (active)
2,COc1cc(/C=C/c2ccc3cccc(O)c3n2)cc(OC)c1OC,inactive
3,c1ccc(CNc2nc(NCc3ccco3)nc(N3CCOCC3)n2)cc1,5.17 µM (active)
4,Cc1cccc(-c2n[nH]c(=S)n2/N=C/C=C/c2ccco2)c1,2.06 µM (active)
5,O=C(O)CCCCCN1C(=O)/C(=C\c2ccncc2)SC1=S,2.91 µM (active)
6,COc1cc(OC)cc(-c2nc3ccccc3s2)c1,13 µM (active)
7,CN(C)CCN(C(=O)/C=C/c1cccs1)c1nc2c(F)cc(F)cc2s1,2.91 µM (active)
8,Cc1ccc(Sc2cnn(-c3ccccc3)c(=O)c2Cl)cc1,inactive
9,O=C(Nc1nc(-c2ccncc2)cs1)c1ccco1,4.11 µM (active)
10,O=C(Nc1cccc(/C=C/c2ccccn2)c1)c1ccc(-n2cncn2)cc1,inactive
11,c1ccc(Cc2c(-c3ccco3)nc3c4ccccc4ccn23)cc1,9.2 µM (active)
12,Cc1ccc([N+](=O)[O-])cc1NC(=O)c1ccccc1,7.31 µM (active)
13,CC1Sc2n(c3ccccc3[n+]2C)N=C1c1ccccc1 (stereo not given),7.31 µM (active)
14,O=C1S/C(=C\C=C\c2ccco2)C(=O)N1c1ccccc1,5.8 µM (active)
15,O=C(O)c1ccc(-n2ncc(Cl)c(Cl)c2=O)cc1,2.91 µM (active)
16,O=C(/C=C/c1ccccc1)Nc1ncn[nH]1,3.66 µM (active)
17,c1ccc2c(c1)nnn2-c1ncnc2sccc12,13 µM (active)
18,N=c1n(CCN2CCOCC2)c2ccccc2n1CC(=O)c1cccc([N+](=O)[O-])c1,2.91 µM (active)
19,O=C1C(=Cc2cccc(Cl)c2)Cc2ccccc21,4.61 µM (active)
20,Cc1ccc(C(=O)/C=C/c2ccc(-c3ccccc3[N+](=O)[O-])o2)cc1,2.06 µM (active)
21,CC(/C=N/NC(=O)Cc1cccn1C)=C\c1ccco1,1.46 µM (active)
22,Cc1cccc(NC(=O)Nc2ccccc2[N+](=O)[O-])n1,8.2 µM (active)
23,C/C(=N\NC(=O)COc1ccccc1[N+](=O)[O-])c1cccs1,6.51 µM (active)
24,Fc1cccc(Cc2c(-c3ccco3)nc3ccc(Br)cn23)c1,20.6 µM (active)
25,Cc1cc(NC(=O)c2ccccc2F)nc2c1c(=O)oc1ccccc12,0.58 µM (active)

row,SMILES,Potency
1,O=C(CC1S/C(=N/N=C/c2ccco2)NC1=O)Nc1ccccc1 (stereo not given),1.84 µM (active)
2,Nc1c(Cl)cc(N=Nc2ccccc2)cc1Cl,2.59 µM (active)
3,Cc1nc([N+](=O)[O-])c(Br)n1Cc1ccccc1,20.6 µM (active)
4,O=C1/C(=C\c2ccco2)NC(=S)N1c1ccccc1,3.66 µM (active)
5,O=[N+]([O-])c1ccc(/C=C/c2ccc3cccc([N+](=O)[O-])c3n2)cc1,0.731 µM (active)
6,O=[N+]([O-])c1cccc(-c2cnc3ccccc3n2)c1,6.51 µM (active)
7,CC(=O)c1ccccc1NC(=O)COC(=O)/C=C/c1ccc(C)o1,3.66 µM (active)
8,O=C(Nc1ccccc1F)c1cc(-c2ccco2)nc2ccccc12,2.06 µM (active)
9,O=C(CSc1nnc2c(n1)[nH]c1ccccc12)NCc1ccco1,20.6 µM (active)
10,COc1ccc(O)c(-c2cc(-c3ccccc3Cl)[nH]n2)c1,2.91 µM (active)
11,Cc1nc2ccccc2c(=O)n1NCc1cc(Br)cs1,2.59 µM (active)
12,N#C/C(=C\C=C\c1ccccc1)C(=O)NCc1cccnc1,2.31 µM (active)
13,O=C(CSc1ccc(-c2ccco2)nn1)N1CCCC1,1.84 µM (active)
14,O=c1oc2ccccc2cc1-c1csc(Nc2ccc(O)cc2)n1,4.61 µM (active)
15,Nc1ccccc1N1C(=O)c2cccc3cccc(c23)C1=O,16.4 µM (active)
16,COC(=O)c1sccc1NC(=O)Nc1ccc(Cl)c(Cl)c1,14.6 µM (active)
17,O=C(Nc1ccc2c(c1)C(=O)NC2=O)c1ccccc1,20.6 µM (active)
18,Clc1ccc2c(NCc3ccccn3)ncnc2c1,4.61 µM (active)
19,Cc1ccc(S(=O)(=O)/N=C(/NNC(=O)c2cccc(Cl)c2)c2ccccc2)cc1,18.4 µM (active)
20,N#Cc1c(-c2ccco2)cc(-c2ccccn2)nc1N,2.31 µM (active)
21,O=c1[nH]ncc(N/N=C\c2cccs2)c1Cl,20.6 µM (active)
22,COc1ccc(OC)c(C=C2CCc3ccccc3C2=O)c1,2.91 µM (active)
23,Cc1ccc(S(=O)(=O)c2nc(S(C)(=O)=O)sc2N2CCCCC2C)cc1 (stereo not given),2.06 µM (active)
24,Cn1c(=O)n(C)c2cc(NC(=O)c3cccc([N+](=O)[O-])c3)c(Br)cc21,13 µM (active)
25,CC(=O)Cn1nnc2sc(-c3ccccc3)cc2c1=O,2.06 µM (active) and 5.8 µM (active)

row,SMILES,Potency
1,COc1cc(-c2noc(-c3cccs3)n2)cc(OC)c1OC,13 µM (active)
2,N#Cc1sc2nc(-c3ccccc3)cc(C(F)(F)F)c2c1N,2.59 µM (active)
3,Cc1c(NC(=O)Nc2cccs2)cccc1[N+](=O)[O-],11.6 µM (active)
4,N/C(=N\OC(=O)c1ccccc1Cl)c1ccncc1,9.2 µM (active)
5,Cc1cc(NC(=O)Nc2cc(Cl)sc2Cl)no1,4.11 µM (active)
6,Cc1cc(C)cc(NC(=O)/C=C/c2ccc([N+](=O)[O-])s2)c1,2.31 µM (active)
7,O=C(Cn1ncc(Cl)c(Cl)c1=O)NC1CCS(=O)(=O)C1 (stereo not given),6.51 µM (active)
8,O=C1COc2ccc(C(=O)COC(=O)/C=C/c3ccco3)cc2N1,2.06 µM (active)
9,CC1Oc2ccccc2OC1C(=O)Nc1ccccn1 (stereo not given),2.91 µM (active)
10,C/C(=N\Nc1ccc2nncn2n1)c1ccc(Cl)s1,3.66 µM (active)
11,CCn1c(SCC(=O)N/N=C/C=C/c2ccco2)nc2ccccc21,1.46 µM (active)
12,Cc1ccc(S(=O)(=O)c2nc(S(C)(=O)=O)sc2N2CCN(C)CC2)cc1,5.17 µM (active)
13,Cc1ccc2[nH]c(=O)c3cc(C(=O)N(C)Cc4ccco4)sc3c2c1,11.6 µM (active)
14,S=c1[nH]nc(-c2cccnc2)n1/N=C/C(Cl)=C\c1ccccc1,14.6 µM (active)
15,CC(C)Cc1cc(-c2ccco2)c(C#N)c(N)n1,1.3 µM (active)
16,CCOc1c(Br)cc(C(N)=O)cc1OCc1ccccc1,inactive
17,CC1(O)c2ccccc2C(=O)N1CCc1ccccc1F (stereo not given),5.8 µM (active)
18,O=C(Nc1nc2ccc(F)cc2s1)c1ccc([N+](=O)[O-])o1,3.66 µM (active)
19,COc1cc2c(cc1NC(=O)c1cccc(F)c1)CCCC2,2.59 µM (active)
20,O=C(Nc1cccc(F)c1)c1cc(-c2ccco2)nc2ccccc12,2.06 µM (active)
21,O=C(NC(=S)Nc1cc([N+](=O)[O-])ccc1Cl)c1ccccc1,2.31 µM (active)
22,O=[N+]([O-])c1ccc(Cl)c(/C=N/n2c(-c3ccncc3)n[nH]c2=S)c1,11.6 µM (active)
23,Cc1ccccc1/C=C1\C(=O)Nc2ccc(F)cc21,5.17 µM (active)
24,O=c1oc2ccccc2nc1/C=C(\O)c1ccc(Br)cc1,20.6 µM (active)
25,O=C1/C(=C\c2ccc(Cl)cc2)CCC1CNc1ccc(Cl)cc1 (stereo not given),3.66 µM (active)
